Source: PubChem BioAssay (National Center for Advancing Translational Sciences (NCATS))
Most compounds without a hit are left out; they make up all but 7.6% or so of the library.
TSHR agonist: activates the human thyroid stimulating hormone receptor | P16473 | HEK293-CNG-TSHR cells (CNG channel as cAMP sensor), membrane potential dye, cAMP | Potency, µM (top dose mostly 57.1 µM), inactives show at the highest dose activation, usual class: activators | 0.48% of 73,000 active; active means well fitted activation curve with a large enough effect in the main read-out, with a control signal flat, not every such curve was filed as active; inconclusive means small, poorly fitted or top-dose-only effect, or a change in a side signal; inactive means no such curve, though single readings can be large or run the other way; % of control where 0% means no effect;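 further: the control signal comes from parental cells without the receptor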
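cAMP rise detected as CNG-channel membrane depolarization by fluorescent dye (emission 590 nm), 30 min after compound, following 60 min dye loading containing 100 uM RO 20-1724 at room temperature. Cells: TSHR/CNG HEK 293, with parental CNG HEK 293 as control.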
Tau filament bind: binds recombinant human tau filaments; P10636; recombinant tau filaments, thioflavin S fluorescence, 15 h; filaments grown with octadecylsulfate alongside compound; Potency, µM (top dose mostly 57.1 µM), for inactives: at the highest dose activity change, negative = inhibition; 2% of 71,000 active;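 further: on the % scale 0 is the no-effect control and ±100 the full control effect; actives lower thioflavin S fluorescence by blocking filaments or displacing dye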
Target sequence (P10636 whole entry, looked up): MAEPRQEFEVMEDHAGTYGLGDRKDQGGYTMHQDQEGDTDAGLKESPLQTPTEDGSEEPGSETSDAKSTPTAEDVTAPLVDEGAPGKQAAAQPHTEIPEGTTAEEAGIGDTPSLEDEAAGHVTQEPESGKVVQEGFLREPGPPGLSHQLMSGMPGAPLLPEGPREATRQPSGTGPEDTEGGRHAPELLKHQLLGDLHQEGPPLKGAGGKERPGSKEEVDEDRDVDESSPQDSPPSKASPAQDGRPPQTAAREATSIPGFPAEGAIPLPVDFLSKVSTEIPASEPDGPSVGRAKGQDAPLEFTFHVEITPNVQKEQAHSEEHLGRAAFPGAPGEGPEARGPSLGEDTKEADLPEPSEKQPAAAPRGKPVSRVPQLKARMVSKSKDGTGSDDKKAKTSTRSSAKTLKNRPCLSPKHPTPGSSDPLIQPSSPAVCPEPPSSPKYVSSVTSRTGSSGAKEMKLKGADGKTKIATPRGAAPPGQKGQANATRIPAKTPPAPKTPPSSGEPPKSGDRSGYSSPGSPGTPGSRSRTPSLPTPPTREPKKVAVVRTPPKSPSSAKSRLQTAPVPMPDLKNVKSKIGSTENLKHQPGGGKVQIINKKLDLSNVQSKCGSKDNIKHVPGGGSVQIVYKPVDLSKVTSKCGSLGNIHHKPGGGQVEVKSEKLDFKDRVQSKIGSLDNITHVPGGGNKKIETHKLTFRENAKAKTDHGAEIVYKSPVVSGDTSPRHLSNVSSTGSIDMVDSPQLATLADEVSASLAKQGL
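Assay mix: 1 uM His-tagged tau, 30 uM sodium octadecylsulfate, thioflavine S dye in HEPES/NaCl/DTT buffer. Compound is added prior to the inducer. Fluorescence after 15 h at 37 C.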
HEK293 cAMP ctrl: parental HEK293 cAMP activation (counter-screen) | parental HEK293 CNG cAMP sensor, membrane potential fluorescence | 2.5% of 73,000 active | Potency, µM (top dose mostly 57.1 µM), for inactives: at the top dose activation, hits mostly activators; further: % of control where 0% means no effect; nearly all actives have a fitted effect of over 55% in size
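Parental HEK 293 cells stably expressing a modified CNG channel (no TSHR) report cAMP rise as membrane depolarization. Membrane potential dye with 100 uM RO 20-1724 was loaded for 60 min at room temperature, then compound added for 30 min; fluorescence read at 590 nm.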
ERK AVP block: blocks ERK signaling stimulated by vasopressin. AID 995. 0.99% of 72,000 active. HEK293-V1b, vasopressin-stimulated pERK AlphaScreen. Potency, µM (titrated, usually from 57.5 µM), without a hit: at the highest dose activity, negative = inhibition, most hits filed as inhibitors; further: on the % scale 0 is the no-effect control and ±100 the full control effect; nearly all actives have a fitted effect of over 55% in size
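Phosphorylated ERK1/2 detected via AlphaScreen bead proximity in lysates of V1b-expressing HEK293 cells given 25 nM vasopressin for 5 min after 30 min compound exposure (37 °C). AC50 from Hill equation; basal DMSO 0%, vasopressin 100%.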
CRE-bla Fsk: alters forskolin-stimulated CRE reporter signaling in CHO cells; CHO CRE-bla reporter (cAMP response element driving beta-lactamase), forskolin EC10, beta-lactamase ratio; Potency, µM (top dose mostly 38.2 µM), without a hit: at the highest dose activity change, negative = inhibition, most hits filed as activators; 2.5% of 71,000 active; AID 662; active means well fitted activation curve with a large enough effect in the signal ratio, with a control signal flat, not every such curve was filed as active; inconclusive means small, poorly fitted or top-dose-only effect, or effect the other way, or a change in a side signal; the % refers to the signal ratio; further: % of control where 0% means no effect
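CHO CRE-bla cells, overnight plating in Opti-MEM with 0.5% dialyzed FBS; cpd titration + EC10 NKH 477, 3 h 37 °C; CCF4 2 h RT; ex 405/em 460 vs 530 ratio → %Activity, AC50.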
An asterisk follows results filed as active; i = inactive; ? = inconclusive; . = no result shown; [ ] = another dose, or the depositor's remark. Unless noted, the call rests on the fitted dose curve; in most records, active means well fitted curve in the direction sought with a large enough effect; inconclusive means small, poorly fitted or top-dose-only effect, or another doubt; inactive means no such curve, though single readings can be large; an effect the other way counts as inactive or inconclusive. Potency means the concentration at half of the fitted maximal effect.

SMILES | TSHR agonist | Tau filament bind | HEK293 cAMP ctrl | ERK AVP block | CRE-bla Fsk
Nc1ccc(CCNc2ncnc3c2ncn3[C@@H]2O[C@@H](CO)[C@H](O)[C@@H]2O)cc1 | ? | -0.2% | ? | ? | -1.9%
COc1ccc(-n2nc(C(=O)NCc3ccco3)c3c4ccccc4n(C)c3c2=O)cc1 | ? | 26.9% | 10µM* | 4.2% | ?
OCCNc1nc(-c2cccnc2)nc2ccccc12 | -0.5% | 8.0% | -4.9% | -27.4% | 3.98µM*
Nc1nc2c(nc(Br)n2C2CC(O)C(CO)O2)c(=O)[nH]1 (stereo not given) | . | . | . | 7.8% | .
O=c1c(-c2cccs2)nc2cnc(N3CCNCC3)nc2n1Cc1cccs1 | -8.7% | i | -12.7% | -7.5% | ?
COc1cccc(-c2ccc3ncnc(N4CCNCC4)c3c2)c1 | 8.1% | 7.6% | 13.2% | -18.0% | ?
N#Cc1cccc(-c2nccc(NCc3ccccc3)n2)c1 | -0.2% | 6.2% | 11.6% | -5.1% | ?
COc1ccc(Oc2ncc3nc(C)c(=O)n(-c4ccc(OC)cc4)c3n2)cc1 | -2.7% | -10.1% | 17.9% | 8.2% | ?
Cc1ccccc1Cn1ccc(NC(=O)CCSc2nc(-c3ccco3)cc(C(F)(F)F)n2)n1 | 16.2% | -11.0% | 20.3% | 28.1% | 7.4%
O=C(c1ccc(C23CC4CC(CC(C4)C2)C3)o1)N1CCOCC1 | 12.6µM* | -2.4% | 19.3% | -17.7% | ?
CC(=O)Nc1cccc(Cn2cccn2)c1 | ? | 16.3% | 20µM* | -12.7% | 3.2%
COc1ccc(-n2c(=O)c(C)nc3cnc(Nc4ccccc4)nc32)cc1 | ? | -0.4% | ? | -10.4% | ?
CS(=O)(=O)Nc1cccc(-c2nccc(Nc3ccc(F)cc3)n2)c1 | -6.5% | 4.5% | -20.8% | -17.2% | ?
CC1CCC2C(=O)N3C(CCC(C)C3c3ccccc3Br)C(=O)N2C1c1ccc(C#CCN(C)C)cc1 (stereo not given) | 21.5%[11.4 µM] | . | -0.3%[11.4 µM] | 17.9%[11.5 µM] | .
CCCN1Cc2cccc(C(=O)Nc3cc(OC)cc(OC)c3)c2C1=O | ? | 8.2% | ? | -8.2% | 6.31µM*
O=C(Nc1nc(-c2cccs2)cs1)c1ccc(S(=O)(=O)N2CCCCC2)cc1 | 8.3% | 301.5% | 20.4% | . | ?
CCC[C@@H]1C[C@@]1(CCC)C(NP(=O)(c1ccccc1)c1ccccc1)c1ccc(Cl)cc1 (stereo not given in full) | ? | -19.4% | 12.6µM* | 19.7% | -16.8%
CCOC(=O)OCC1OC(C#Cc2ccc(C(C)(C)C)cc2)C=CC1OC(=O)OCC (stereo not given) | -2.6%[11.4 µM] | . | -2.3%[11.4 µM] | -8.4%[11.5 µM] | .
Cc1ccc(-c2nnn(CC(=O)N(Cc3cccs3)C(C(=O)NC3CCCC3)c3ccco3)n2)o1 (stereo not given) | ? | 455.0% | 12.6µM* | -8.3% | 6.4%
COc1ccccc1CN1CCCC2(CCN(C(=O)c3cccn3C)CC2)C1 | 21.4% | 8.3% | 23.9% | -10.2% | -2.1%
CCC1CCc2c(sc3ncnc(N4CCOCC4)c23)C1 (stereo not given) | ? | 45.0% | 31.6µM* | -17.0% | 18.2%
CN(C)c1ncc2ncc(=O)n(C)c2n1 | 0.0% | 14.0% | 11.8% | -27.0% | ?
CC(C)[C@@H](CC(=O)N[C@@H]1CCNC[C@H]1C(=O)N[C@H](CC(=O)N[C@@H](CCC(=O)O)CC(=O)O)Cc1ccccc1)NC(=O)C[C@H](Cc1c[nH]c2ccccc12)NC(=O)[C@@H]1CNCC[C@H]1N | ? | -10.7% | ? | . | -14.4%
COc1ccc2[nH]cc(CCNc3ncnc4ccc(-c5ccccc5C#N)cc34)c2c1 | -0.1% | 42.8% | -16.4% | -12.6% | 0.4%
CCC(=O)[C@@]1(C)[C@H](C)C[C@@H]2[C@@H]3CCC4=CC(=O)C=C[C@@]4(C)[C@H]3[C@H](O)C[C@]21C | -13.2%[25.6 µM] | 0.9%[25.6 µM] | 0.7%[25.6 µM] | 16.7%[25.7 µM] | -3.0%[17.1 µM]
SMILES | TSHR agonist | Tau filament bind | HEK293 cAMP ctrl | ERK AVP block | CRE-bla Fsk
Cc1cc(C(=O)CSc2nnnn2-c2ccccc2)c(C)n1CC1CCCO1 (stereo not given) | ? | 3.6% | 25.1µM* | -3.9% | 3.1%
Cc1c(-c2nc(N)nc(Nc3ccccc3F)n2)oc2ccccc12 | 23.8% | 33.4% | 14.8% | -19.1% | 3.98µM*
CCc1c2c(nc3c(C(C)C)cccc13)-c1cccc(=O)n1C2 | ? | 174.0% | 25.1µM* | -7.8% | ?
COC(=O)C(c1ccccc1Cl)N1CCc2sccc2C1 (stereo not given) | . | . | . | 4.2% | .
C/C=C/c1ccc(OCCCCN2C(=O)NC(C)(C)C2=O)c(OC)c1 | 1.8% | -8.7% | 1.1% | 20µM* | ?
CN1CCN(c2ccc3nc(-c4ccc5nc(-c6ccc(O)cc6)[nH]c5c4)[nH]c3c2)CC1 | 2.7%[11.4 µM] | 52.7%[11.4 µM] | 5.8%[11.4 µM] | 1.1%[11.5 µM] | ?
COCCn1c(=O)c(-c2ccc(Cl)cc2)nc2cnc(OCc3ccccc3)nc21 | 0.0% | -7.5% | 1.0% | 18.2% | ?
CC1CC(C)CN(CCC(=O)Nc2cccc(Cl)c2)C1 (stereo not given) | 9.6% | 20µM* | 6.7% | -2.8% | -9.0%
CCCn1c(SCC(=O)Nc2ccc3c(c2)OCO3)nc2c1c(=O)n(C)c(=O)n2C | -1.4% | -9.1% | 14.7% | ? | 2.51µM*
c1ccc(/C(=N/Nc2nc3ccccc3s2)c2ccccn2)cc1 | -2.5%[11.4 µM] | -27.5%[11.4 µM] | 16.1%[11.4 µM] | -31.3%[11.5 µM] | -4.2%[7.6 µM]
COc1cc(-c2nnc(SCC(=O)c3ccc(C)cc3)o2)cc(OC)c1OC | ? | 72.2% | ? | -0.1% | 2.51µM*
COc1ccc(-c2nnc(SCC#CCO)o2)cc1OC | 4.7% | -5.6% | 5.7% | ? | ?
CCOc1ccc(OCc2ccc(C(=O)Nc3ccc(Cl)cn3)o2)cc1 | ? | 58.6% | ? | -15.2% | ?
Cn1c(=O)c(-c2ccc(Cl)cc2)nc2cnc(Nc3ccccc3)nc21 | 3.3% | -17.3% | 5.7% | 11.9% | 12.6µM*
O=c1cnc2cnc(Oc3ccccc3)nc2n1Cc1ccc(F)cc1 | ? | ? | ? | -8.9% | -4.7%
O=[N+]([O-])c1ccccc1Nc1ccccc1 | -3.5% | -10.8% | -23.7% | 15.8µM* | 3.0%
Cc1nn(-c2ccccc2)c2[nH]c(=O)c(CNc3ccc(N4CCOCC4)cc3)cc12 | 9.9% | 20µM* | -25.1% | -17.5% | ?
CC(=O)Nc1ccccc1C=C1c2ccccc2-c2ccccc21 | 10.5%[11.4 µM] | 13.2%[11.4 µM] | 4.8%[11.4 µM] | -12.0%[11.5 µM] | -0.5%[7.6 µM]
CC(C)NC[C@H]1CCc2cc(CO)c([N+](=O)[O-])cc2N1 | -1.9%[25.6 µM] | -5.9%[25.6 µM] | 2.3%[25.6 µM] | 36.0%[25.7 µM] | -6.2%[17.1 µM]
CCn1cc(SCC(=O)Nc2cc(C)on2)c2ccccc21 | -5.1%[11.4 µM] | 4.3% | 4.9% | . | -7.4%
